# Screens: PubChem, several laboratories
# This is a sample that favours compounds with a hit; in the whole collection about 2.3% have one here.
# Mcl1 Bid PPI: Mcl-1/Bid interaction inhibition; Q07820; TR-FRET Mcl-1/Bid-Dy647 peptide binding, 1536-well; inhibition, % at 21.7 µM; 220,000 tested, 0.97% active; AID 1021;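 active = compounds that cut the binding signal by more than half at the single screening dose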;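 also: His-tagged Mcl-1 with europium anti-His antibody binding Bid BH3 peptide; 0% = Mcl-1 plus peptide wells and 100% = peptide-only wells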
# Bim-Mcl-1: human Bim-Mcl-1 interaction inhibition | inhibition, % at 10 µM | Bead-based flow cytometry, Bim peptide-Mcl-1 binding | Q07820 | 190,000 tested, 0.1% active | AID 1009; in the data active = inhibition above about 40%;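 also: 0% = no compound tracer wells and 100% = peptide blocker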
# Mcl1-Noxa inh: Mcl-1/Noxa interaction inhibition. TR-FRET Mcl-1/Noxa peptide binding, 2 h. AID 1022. Q07820. inhibition, % at 21.7 µM. 220,000 tested, 1.5% active;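 active = compounds that cut the protein-peptide binding signal by more than 50% relative to plate controls in a single-dose test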;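 also: His-tagged Mcl-1 with rhodamine Noxa BH3 peptide and terbium anti-His antibody; 0% = Mcl-1 plus Noxa peptide wells and 100% = peptide-only wells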
# BCLXL inh: inhibitors of human Bcl-xL | AID 2129 | inhibition, % at 10.9 µM | GST-Bcl-xL / FITC-Bim BH3 peptide fluorescence polarization | Q07817 | 320,000 tested, 0.7% active;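 active = inhibition above the mean of all tested compounds plus 3 SD, cutoff set per campaign, cut at about 30% in these data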;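 also: 0% = DMSO wells and 100% = unlabeled Bim-BH3 peptide competitor; inhibitors lower millipolarization by displacing the labeled peptide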
# Target sequence (Q07817 whole entry, looked up): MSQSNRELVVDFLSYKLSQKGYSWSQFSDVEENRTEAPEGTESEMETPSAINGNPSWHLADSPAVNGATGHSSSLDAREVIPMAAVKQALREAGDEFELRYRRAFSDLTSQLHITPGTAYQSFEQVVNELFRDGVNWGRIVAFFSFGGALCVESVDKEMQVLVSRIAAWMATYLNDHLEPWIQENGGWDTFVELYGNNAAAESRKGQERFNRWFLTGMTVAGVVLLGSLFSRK
# GLD-1 RNA inh: GLD-1-TGE RNA interaction inhibition (C. elegans). Q17339. AID 2280. 320,000 tested, 0.44% active. inhibition, % at 5.96 µM. purified GLD-1 + fluorescein TGE RNA, fluorescence polarization;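 active = percent inhibition above a per-plate cutoff, the plate mean of test compounds plus 3 SD, cut at about 30% in these data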;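 also: 0% = DMSO wells with GLD-1 and probe and 100% = wells lacking GLD-1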
# MCL1 BIM primary: disrupts human MCL1 binding to BIM-BH3 peptide. Q07820. GST-MCL1 / FITC-Bim-BH3 fluorescence polarization. inhibition, % at 10.9 µM. 320,000 tested, 0.68% active;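 active = inhibition above the mean inhibition of all tested compounds plus 3 SD, set per campaign, cut at about 40% in these data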;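 also: 0% = DMSO wells and 100% = unlabeled Bim-BH3 peptide control; higher means more loss of mP so more displacement of Bim peptide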
# The depositor's hits bear a star; nt = no result given.
SMILES,Mcl1 Bid PPI,Bim-Mcl-1,Mcl1-Noxa inh,BCLXL inh,GLD-1 RNA inh,MCL1 BIM primary
CCc1cc(=O)oc2c(C)c(OCC(=O)NCCCn3ccnc3)ccc12,nt,nt,nt,8,-7,6
O=C(Nc1ccc(S(=O)(=O)Nc2nccs2)cc1)c1ccc(=O)[nH]c1,-56,3,62*,19,1,19
CCOC(=O)c1c(N)sc(N)c1C(=O)OCC,-28,-5,69*,13,4,18
COc1cccc(NC(=O)c2ccc(N3C(=O)C4CCC(C)CC4C3=O)cc2)c1 (configuration not stated),nt,nt,nt,2,-6,-1
CCS(=O)(=O)NCc1ccc2c(c1)cc(C)n2C,70*,0,32,7,9,4
O=S(=O)(O)c1cc(O)ccc1O,nt,nt,nt,8,2,6
Cc1ccccc1OCC(=O)Nc1ccc2c(c1)C(=O)c1ccccc1C2=O,8,-1,67*,7,4,10
O=C(Nc1nnc(-c2ccco2)s1)C1CC1,77*,-4,7,1,6,9
CC[C@H]1CC2CN3CCc4c([nH]c5c([C@H]6C[C@H]7[C@H](CC)CN(C)[C@@H](Cc8c6[nH]c6ccccc86)[C@H]7C(=O)OC)c(OC)ccc45)C(C(=O)OC)(C2)C13,nt,nt,nt,2,1,3
Cn1c(=O)c(/C=C/c2ccc(F)cc2)nc2ccccc21,-1,12,16,nt,nt,nt
Cc1cc(C)c(S(=O)(=O)c2ccccc2C)c(OCCN(C)C)n1,nt,nt,nt,2,-3,-7
COc1ccc(NC(=O)c2sc3nc(-c4cccnc4)ccc3c2N)cc1OC,-8,nt,14,48*,13,35
O=C(Cn1ncn2c(cc3ccccc32)c1=O)NCc1ccco1,-13,-5,69*,2,2,8
Cc1nc(NCc2ccc3c(c2)OCO3)c2nnn(Cc3ccccc3)c2n1,33,-3,-2,2,5,-6
COc1ccc(N2CCN(C3CCCN(C(=O)CN4CCCC4=O)C3)CC2)cc1 (configuration not stated),nt,nt,nt,5,-5,1
CCCCn1c(N)c(N(CC(C)C)C(=O)c2cc(S(=O)(=O)N3CCCCC3)ccc2C)c(=O)[nH]c1=O,nt,nt,nt,-5,6,-3
CSCc1nc2sc(C(=O)Nc3nc(C)cs3)c(C)c2c(=O)[nH]1,-23,0,79*,2,-14,-2
O=C(COC(=O)C1CC2C=CC1C2)NCc1ccco1 (configuration not stated),-15,0,66*,5,5,33
Cc1ccc(-c2noc(CNC(=O)c3ccc4c(c3)OCO4)n2)cc1,nt,nt,nt,2,1,5
O=C(NCc1nnc(SCC(=O)N2CCOCC2)o1)c1c(F)cccc1Cl,77*,3,19,0,9,-6
Cc1ccc(S(=O)(=O)N2CCN(C3CCC(c4ccccc4)CC3)CC2)cc1 (configuration not stated),-16,-2,10,-2,2,-1
CCc1cc(=O)oc2c3c(cc(OCC(=O)NCCN4CCOCC4)c12)OC(C)(C)CC3,nt,nt,nt,0,1,-2
COc1ccc(C(=O)Nc2cccc(/C=C/c3nc4ccccc4c(=O)[nH]3)c2)cc1,43,nt,57*,-9,2,-13
CCOC(=O)Cn1c(=O)oc2cc(S(=O)(=O)Nc3cc(OCC)ccc3OCC)ccc21,-73,-3,7,-3,-9,-6
COc1cc(OC)cc(-c2n[nH]c(=S)n2-c2ccc3c(c2)OCCO3)c1,-29,-5,51*,-14,-1,-16
SMILES,Mcl1 Bid PPI,Bim-Mcl-1,Mcl1-Noxa inh,BCLXL inh,GLD-1 RNA inh,MCL1 BIM primary
CCOC(=O)c1c(-c2ccccc2)csc1NC(=S)NC,-58,-11,55*,3,5,2
Cn1c(=O)c(C(=O)COC(=O)c2cc(C3CC3)nc3ccccc23)c(N)n(Cc2ccccc2)c1=O,-8,-1,3,-13,-17,-29
CC(Sc1nn(-c2ccccc2)c(=S)s1)C(=O)NCC1CCCO1 (configuration not stated),nt,nt,nt,-2,-1,-1
COC(=O)CNc1c(-c2ccccn2)nc2ccc(Br)cn12,-59,0,-5,47*,50*,55*
COc1ccc(C(CNC(=O)CCNC(=O)c2ccc(Br)cc2)N2CCOCC2)cc1 (configuration not stated),nt,nt,nt,1,7,-3
CNc1sc(C(=O)c2ccc(F)cc2)c(N)c1-c1nc2ccccc2s1,-51,-1,92*,24,9,25
Cc1cc(OCc2cc(C(=O)N3CCC(Oc4cccnc4)CC3)no2)cc(C)c1Cl,nt,nt,nt,2,5,5
COc1ccc(OCC(O)CNC(=O)c2ccc(Br)cc2)cc1 (configuration not stated),2,-2,-20,4,4,4
